Measurements reported in PubChem BioAssay (Tox21).
Results filed as inconclusive are left out. The source made the active and inactive calls. Unless noted, calls follow the shape of the dose curve; as a rule, active = well fitted curve in the direction sought with a large enough effect in the repeat runs; inconclusive = weak or mixed curves; inactive = no such curve, though single readings can be large; an effect the other way counts as inactive or inconclusive.

Tests used:
[1] = biological target: Retinoic acid receptor RXR-alpha (Homo sapiens) (UniProt P19793); test: qHTS assay to identify small molecule agonists of the RXR signaling pathway (AID 1159527; calls by dose curve; also: nearly all actives have a fitted effect of over 35% in size)
Method in brief: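 qHTS of the Tox21 10K library in GeneBLAzer RXR-alpha HEK 293T cells carrying a beta-lactamase reporter […]; 16 hr treatment, 9-cis retinoic acid as agonist control, FRET read-out.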

[2] = qHTS assay to identify small molecule agonists of the RXR signaling pathway - cell viability counter screen (AID 1159529); also: series mostly up to about 77 µM; nearly all actives have a fitted effect of over 50% in size
Method in brief: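 Cell viability is measured by CellTiter-Glo luminescence, 30 min at room temperature, in wells already read for beta-lactamase. Engineered HEK 293T cells (RXR-alpha-UAS-bla) are dosed 16 hr at 37 C. Tetraoctyl ammonium bromide serves as positive control.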

[3] = qHTS assay to identify small molecule antagonists of the retinoid acid receptor (RAR) signaling pathway - cell viability counter screen (AID 1159551); also: nearly all actives have a fitted effect of over 35% in size
Method in brief: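 Viability of C3RL4 cells is quantified from ATP by luminescence after 6 h treatment at 37 C with compounds and 1 uM retinol.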

[4] = qHTS assay to identify small molecule antagonists of the retinoic acid receptor (RAR) signaling pathway (AID 1159552; also: nearly all actives have a fitted effect of over 50% in size)
Method in brief: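 Quantitative HTS in C3RL4 RARE-luciferase reporter cells. Compounds were added with 1 uM (final) retinol; luminescence was read after 6 hr.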

[5] = qHTS assay to identify small molecule agonists of the retinoic acid receptor (RAR) signaling pathway (AID 1159553)
Method in brief: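 Compounds dissolved in DMSO were pinned onto C3RL4 cells seeded the previous day, and plates were held 6 hr at 37 C. RARE-driven luciferase output was then read by luminescence.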

[6] = biological target: Luciferin 4-monooxygenase (Photinus pyralis) (UniProt P08659); test: qHTS assay to identify small molecule inhibitors of firefly luciferase (AID 1224835); also: series mostly up to about 120 µM; nearly all actives have a fitted effect of over 25% in size
Method in brief: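 Inhibition of purified Photinus luciferase is measured by luminescence. Substrate levels (D-luciferin, ATP) sit at their KM values. Each compound is tested in a concentration series.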

[7] = qHTS assay to identify small molecule agonists of the constitutive androstane receptor (CAR) signaling pathway - cell viability counter screen (AID 1224836); also: series mostly up to about 92 µM; nearly all actives have a fitted effect of over 45% in size
Method in brief: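 Counter screen multiplexed with the CAR reporter readout: HepG2 cells co-transfected with hCAR and the CYP2B6-2.2kb construct receive a 15-concentration compound series and 0.75 uM PK11195 (final), then CellTiter-Fluor fluorescence is read after 23 h.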

[8] = qHTS assay to identify small molecule antagonists of the constitutive androstane receptor (CAR) signaling pathway - cell viability counter screen (AID 1224837); also: series mostly up to about 92 µM; nearly all actives have a fitted effect of over 45% in size
Method in brief: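 In quantitative HTS format, compounds at 15 concentrations were applied to HepG2 cells double-transfected with hCAR and CYP2B6-2.2kb under 50 nM CITCO stimulation; live-cell protease activity was read after 23 hr via CellTiter-Fluor.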

[9] = qHTS assay to identify small molecule antagonists of the estrogen related receptor signaling pathway with the pleiotropic PPARgamma coactivator (PGC) from Tox21 10K library - cell viability counter screen (AID 1224840; active = well fitted cell-killing curve with a large enough effect in the repeat runs, not every such curve was filed as active; also: nearly all actives have a fitted effect of over 40% in size)
Method in brief: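 Viability counter screen, PGC/ERR cells: 17.5 h compound exposure at 37 C, CellTiter-Fluor fluorescence endpoint.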

[10] = qHTS assay to identify small molecule agonists of the estrogen related receptor signaling pathway with the pleiotropic PPARgamma coactivator (PGC) from Tox21 10K library (AID 1224842); also: nearly all actives have a fitted effect of over 15% in size
Method in brief: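 Luminescence from One-Glo (30 min, room temperature) measured after PGC/ERR cells had 18 h at 37 C with pinned compound (23 nL in DMSO). Cells had been seeded at 2,000 per well and pre-incubated 6 h.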

[11] = biological target: Nuclear receptor subfamily 1 group I member 3 (Homo sapiens) (UniProt Q14994); test: qHTS assay to identify small molecule antagonists of the constitutive androstane receptor (CAR) signaling pathway (AID 1224838); also: nearly all actives have a fitted effect of over 40% in size
Method in brief: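 CITCO-stimulated (50 nM final) HepG2 cells stably transfected with hCAR and CYP2B6-2.2kb luciferase were exposed to compounds at 15 concentrations for 24 h at 37 C/5% CO2. A luciferase reagent was added and luminescence recorded after 30 min.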

[12] = qHTS assay to identify small molecule antagonists of the estrogen related receptor (ERR) signaling pathway - cell viability counter screen (AID 1224818); also: series mostly up to about 46 µM
Method in brief: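 Cytotoxicity check run alongside the ERR antagonist screen: cells exposed to test compounds 17.5 h at 37 C, viability taken as CellTiter-Fluor fluorescence intensity.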

[13] = qHTS assay to identify small molecule antagonists of the estrogen related receptor (ERR) signaling pathway (AID 1224819;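 also: luminescence from an ERR-driven luciferase reporter measured with One-Glo reagent; series mostly up to about 46 µM; nearly all actives have a fitted effect of over 50% in size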)
Method in brief: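 ERR reporter cells were plated at 2,000 cells/well and left 6 h at 37 C/5% CO2 before pin-tool transfer of compounds in DMSO. After 18 h at 37 C, One-Glo was added and luminescence was read 30 min later at room temperature.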

[14] = qHTS assay to identify small molecule agonists of the estrogen related receptor (ERR) signaling pathway (AID 1224820)
Method in brief: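 Luminescence readout (One-Glo, 30 min RT) from NTP-supplied ERR cell line exposed to compounds for 18 h at 37 C. Cells seeded 2,000 per well and pre-incubated 6 h before pin-tool compound transfer.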

[15] = system: estrogen-related receptor alpha (ERRalpha) with PGC-1alpha coactivator, human; test: qHTS assay to identify small molecule antagonists of the estrogen related receptor signaling pathway with the pleiotropic PPARgamma coactivator (PGC) (AID 1224821; calls by dose curve;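 also: series mostly up to about 46 µM; lower luminescence signal means antagonism of PGC/ERR signalling; nearly all actives have a fitted effect of over 50% in size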)
Method in brief: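 PGC/ERR reporter cells; 6 h pre-incubation 37 C/5% CO2; pin-tool compound in DMSO, 18 h 37 C; One-Glo added, 30 min RT; luminescence read. qHTS antagonist mode.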

[16] = qHTS assay to identify small molecule antagonists of the estrogen related receptor signaling pathway with the pleiotropic PPARgamma coactivator (PGC) cell viability counter screen (AID 1224822; also: series mostly up to about 46 µM)
Method in brief: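 Viable cell signal (CellTiter-Fluor, 30 min, 37 C/5% CO2) was measured in PGC/ERR cells after a 17.5 h compound incubation.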

[17] = qHTS assay to identify small molecule agonists of the estrogen related receptor signaling pathway with the pleiotropic PPARgamma coactivator (PGC) (AID 1224823)
Method in brief: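 Luminescence readout (One-Glo, 30 min RT) from PGC/ERR cell line treated 18 h at 37 C with pin-tool-delivered DMSO compound solutions; cells plated 6 h before dosing. Quantitative HTS format.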

[18] = biological target: Nuclear receptor subfamily 1 group I member 3 (Homo sapiens) (UniProt Q14994); test: qHTS assay to identify small molecule agonists of the constitutive androstane receptor (CAR) signaling pathway (AID 1224839); also: series mostly up to about 92 µM; nearly all actives have a fitted effect of over 15% in size
Method in brief: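 A 15-concentration quantitative screen uses HepG2 cells co-transfected stably with human CAR and CYP2B6-2.2kb reporter. Treatment lasts 24 h with 0.75 uM PK11195 final present; ONE-Glo luminescence is the signal.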

[19] = qHTS assay to identify small molecule antagonists of the estrogen related receptor signaling pathway with the pleiotropic PPARgamma coactivator (PGC) from Tox21 10K library (AID 1224841; call rule not given here)
Method in brief: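 In the PGC/ERR line, DMSO solutions of test chemicals are pin-delivered to 2,000 cells/well six hours after dispensing. Following eighteen hours' incubation, One-Glo reagent is added and luminescence recorded.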

[20] = qHTS assay to identify small molecule antagonists of the estrogen related receptor (ERR) signaling pathway from Tox21 library - cell viability counter screen (AID 1224834); also: nearly all actives have a fitted effect of over 30% in size
Method in brief: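 In this quantitative HTS format, ERR cells receive compounds in DMSO and are incubated for 17.5 h at 37 C. Live-cell protease activity is then detected with CellTiter-Fluor.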

Measured: Potency

Chain of Retinoic acid receptor RXR-alpha (Homo sapiens) (P19793 whole entry, looked up): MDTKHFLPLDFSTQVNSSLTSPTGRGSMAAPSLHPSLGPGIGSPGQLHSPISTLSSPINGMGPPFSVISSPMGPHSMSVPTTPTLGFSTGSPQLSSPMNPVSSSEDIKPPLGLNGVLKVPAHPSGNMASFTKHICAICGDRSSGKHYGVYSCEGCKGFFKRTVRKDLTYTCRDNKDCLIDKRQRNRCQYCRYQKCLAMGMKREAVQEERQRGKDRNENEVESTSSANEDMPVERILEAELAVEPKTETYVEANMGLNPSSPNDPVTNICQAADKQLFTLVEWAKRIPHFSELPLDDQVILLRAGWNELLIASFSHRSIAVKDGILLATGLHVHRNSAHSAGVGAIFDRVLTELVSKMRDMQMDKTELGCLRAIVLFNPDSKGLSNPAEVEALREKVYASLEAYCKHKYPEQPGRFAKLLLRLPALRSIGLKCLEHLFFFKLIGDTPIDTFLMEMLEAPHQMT
Chain of Nuclear receptor subfamily 1 group I member 3 (Homo sapiens) (Q14994 whole entry, looked up): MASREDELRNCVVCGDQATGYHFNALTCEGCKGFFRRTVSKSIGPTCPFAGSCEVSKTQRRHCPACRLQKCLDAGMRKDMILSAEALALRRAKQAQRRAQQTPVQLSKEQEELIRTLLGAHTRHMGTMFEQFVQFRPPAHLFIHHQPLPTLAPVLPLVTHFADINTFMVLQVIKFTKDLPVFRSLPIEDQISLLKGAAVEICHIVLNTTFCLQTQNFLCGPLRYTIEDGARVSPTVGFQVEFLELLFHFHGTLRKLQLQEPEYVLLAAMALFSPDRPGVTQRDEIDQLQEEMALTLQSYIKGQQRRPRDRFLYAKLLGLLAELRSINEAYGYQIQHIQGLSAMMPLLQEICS
Chain of Luciferin 4-monooxygenase (Photinus pyralis) (P08659 whole entry, looked up): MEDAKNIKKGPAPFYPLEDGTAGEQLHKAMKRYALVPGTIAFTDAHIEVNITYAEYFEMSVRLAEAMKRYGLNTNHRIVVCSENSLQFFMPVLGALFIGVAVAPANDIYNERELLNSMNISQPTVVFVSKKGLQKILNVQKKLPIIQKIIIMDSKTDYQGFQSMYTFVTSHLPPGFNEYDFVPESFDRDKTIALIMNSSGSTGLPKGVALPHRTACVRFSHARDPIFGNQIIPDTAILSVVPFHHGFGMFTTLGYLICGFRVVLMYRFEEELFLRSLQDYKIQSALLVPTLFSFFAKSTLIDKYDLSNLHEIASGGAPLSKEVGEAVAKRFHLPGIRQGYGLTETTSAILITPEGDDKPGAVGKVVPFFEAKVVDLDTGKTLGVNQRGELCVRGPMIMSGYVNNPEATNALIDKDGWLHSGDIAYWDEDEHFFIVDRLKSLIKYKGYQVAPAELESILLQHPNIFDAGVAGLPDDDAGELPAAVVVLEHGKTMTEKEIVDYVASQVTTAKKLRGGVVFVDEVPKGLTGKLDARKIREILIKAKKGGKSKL

C1CN(CCOCCN2CCOCC2)CCO1
inactive: [1] | [2] | [3] | [4] | [5] | [6] | [7] | [8] | [9] | [10]

CCOc1ccc(C(=O)OCCN(CC)CC)cc1
inactive: [1] | [2] | [3] | [4] | [5] | [6] | [7] | [8] | [11] | [9] | [10]

C[C@H](NC(CCc1ccccc1)C(=O)O)C(=O)N1CCC[C@H]1C(=O)O (stereo partly drawn)
inactive: [1] | [2] | [3] | [4] | [12] | [13] | [14] | [15] | [16] | [17] | [6] | [7] | [8] | [11] | [18] | [9] | [19] | [10]

Cc1ccc(Cl)cc1Cl
inactive: [1] | [2] | [3] | [4] | [5] | [6] | [7] | [8] | [11] | [18] | [19] | [10]

NS(=O)(=O)c1cc(C(=O)O)cc(N2CCCC2)c1Oc1ccccc1
inactive: [1] | [2] | [3] | [4] | [5] | [6] | [7] | [8] | [18] | [9] | [19] | [10]

CCN(CC)CCNC(=O)c1cc(S(C)(=O)=O)ccc1OC
inactive: [1] | [2] | [3] | [4] | [12] | [16] | [20] | [6] | [7] | [8] | [9]

Cc1[nH]c(=O)c(C#N)cc1-c1ccc2nccn2c1
inactive: [1] | [2] | [3] | [4] | [12] | [16] | [6] | [7] | [8] | [11] | [18]

CC[N+](C)(C)c1cccc(O)c1
inactive: [1] | [2] | [3] | [4] | [12] | [16] | [7] | [8] | [11] | [18] | [9]

CCSC(=O)N(CC(C)C)CC(C)C
inactive: [1] | [2] | [3] | [4] | [5] | [6] | [7] | [11] | [18] | [9] | [19] | [10]

N[C@H]1CN(c2c(F)cc3c(=O)c(C(=O)O)cn(C4C[C@H]4F)c3c2Cl)CC12CC2 (stereo partly drawn)
inactive: [1] | [2] | [3] | [4] | [5] | [6] | [7] | [8] | [11] | [18] | [9] | [10]

CN1CCN(c2cc3c(cc2F)c(=O)c(C(=O)O)cn3-c2ccc(F)cc2)CC1
inactive: [1] | [2] | [3] | [4] | [5] | [6] | [7] | [8] | [11] | [19] | [10]

Nc1cc(=O)[nH]c(N)n1
inactive: [1] | [2] | [3] | [4] | [12] | [16] | [20] | [6] | [7] | [8] | [11] | [18] | [9]

C[C@H]1C[C@@H](O)CC(C)(C)C1
inactive: [1] | [2] | [3] | [4] | [5] | [6] | [7] | [8] | [11] | [9] | [19] | [10]

O=C(O)CCCc1ccccc1
inactive: [1] | [2] | [3] | [4] | [5] | [6] | [7] | [8] | [18] | [19] | [10]

O=Cc1cccc([N+](=O)[O-])c1
inactive: [1] | [2] | [3] | [4] | [5] | [6] | [7] | [8] | [11] | [9] | [10]

CC(C(=O)O)c1ccc(CC2CCCC2=O)cc1 (stereo not drawn)
inactive: [1] | [2] | [3] | [4] | [12] | [16] | [20] | [6] | [7] | [8] | [18] | [9]

Nc1nc2c(ncn2COC(CO)CO)c(=O)[nH]1
inactive: [1] | [2] | [3] | [4] | [12] | [16] | [20] | [6] | [7] | [18]

OCCCC1CCCCC1
inactive: [1] | [2] | [3] | [4] | [5] | [6] | [7] | [11] | [18] | [9] | [19] | [10]

CC(=O)CC(C)C
inactive: [1] | [2] | [3] | [4] | [5] | [6] | [7] | [8] | [11] | [18] | [9] | [19] | [10]

CC(=O)OCC(=O)[C@@]1(O)CCC2C3CCC4=CC(=O)CC[C@]4(C)C3[C@@H](O)C[C@@]21C (stereo partly drawn)
inactive: [1] | [2] | [3] | [4] | [20] | [6] | [7] | [8] | [11] | [18] | [9] | [19] | [10]
